Measurements from PubChem BioAssay (NCATS).
Results filed as inconclusive are left out. Calls of active or inactive are those of the source. Calls come from the whole dose curve; as a rule, active = well fitted curve in the direction sought with a large enough effect; inconclusive = small, poorly fitted or top-dose-only effect, or another doubt; inactive = no such curve, though single readings can be large; an effect the other way counts as inactive or inconclusive.

Legend:
[1] = qHTS of pediatric cancer cell lines to identify multiple opportunities for drug repurposing: Primary screen for NB1643 cells (AID 1347099); note: nearly all actives have a fitted effect of over 50% in size; note: potency is the fitted concentration of half-maximal effect;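 for activity change, negative = cytotoxic: plate controls were DMSO neutral control for no effect and bortezomib positive control for full effect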
Summary of the method: (§1)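 Luminescence from CellTiter-Glo served as readout of metabolically active cells after 48 h compound exposure. Titrations: MIPE 11-point, from 0.78 nM; NPC 8-point, from 0.59 nM (final). Concentration-response curves came straight from the primary screen.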

[2] = qHTS of pediatric cancer cell lines to identify multiple opportunities for drug repurposing: Primary screen for LAN-5 cells (AID 1347100); note: potency is the fitted concentration of half-maximal effect;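 for activity change, negative = cytotoxic: plate controls were DMSO neutral control for no effect and bortezomib positive control for full effect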
Summary of the method: (§2)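 Cells (500-1,000/well) rested 5 h, then received compounds for 48 h; metabolically active cells were measured by CellTiter-Glo luminescence. Final concentrations spanned up to 46 µM (MIPE, 11-point) or 0.59 nM-46 µM (NPC, 8-point) in primary screens, 11-point in follow-ups.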

[3] = qHTS of pediatric cancer cell lines to identify multiple opportunities for drug repurposing: Primary screen for BT-12 cells (AID 1347101); note: nearly all actives have a fitted effect of over 25% in size; note: potency is the fitted concentration of half-maximal effect;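 for activity change, negative = cytotoxic: plate controls were DMSO for no effect and bortezomib positive control for full effect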
Summary of the method: as §2

[4] = qHTS of pediatric cancer cell lines to identify multiple opportunities for drug repurposing: Primary screen for Rh18 cells (AID 1347102); note: nearly all actives have a fitted effect of over 65% in size; note: potency is the fitted concentration of half-maximal effect; for activity change, negative = cytotoxic: % is set by controls: 0 for no effect and ±100 for the full control effect
Summary of the method: as §2

[5] = qHTS of pediatric cancer cell lines to identify multiple opportunities for drug repurposing: Primary screen for OHS-50 cells (AID 1347103); note: nearly all actives have a fitted effect of over 40% in size; note: potency is the fitted concentration of half-maximal effect;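 for activity change, negative = cytotoxic: plate controls were DMSO neutral control for no effect and bortezomib positive control for full effect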
Summary of the method: as §2

[6] = qHTS of pediatric cancer cell lines to identify multiple opportunities for drug repurposing: Primary screen for RD cells (AID 1347104); note: nearly all actives have a fitted effect of over 55% in size; note: potency is the fitted concentration of half-maximal effect;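 for activity change, negative = cytotoxic: plate controls were DMSO for no effect and bortezomib for full effect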
Summary of the method: as §1

[7] = qHTS of pediatric cancer cell lines to identify multiple opportunities for drug repurposing: Primary screen for control Hh wild type fibroblast cells (AID 1347106);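 note: series mostly up to about 46 µM; % is set by controls: 0 for no effect and ±100 for the full control effect; a drop in luminescence marks cytotoxicity and a rise apparent proliferation; nearly all actives have a fitted effect of over 55% in size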
Summary of the method: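 Viability after 48 h compound treatment at 37C, 500-1,000 cells/well, read as ATP luminescence with CellTiter-Glo. Primary screens used 11-point (MIPE, 0.78 nM-46 µM) or 8-point (NPC, 0.59 nM-46 µM) final concentrations; follow-up screens used 11-point dilutions.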

[8] = qHTS of pediatric cancer cell lines to identify multiple opportunities for drug repurposing: Primary screen for Rh30 cells (AID 1347107); note: nearly all actives have a fitted effect of over 75% in size; note: potency is the fitted concentration of half-maximal effect; for activity change, negative = cytotoxic: series mostly up to about 46 µM; % is set by controls: 0 for no effect and ±100 for the full control effect
Summary of the method: as §2

[9] = qHTS of pediatric cancer cell lines to identify multiple opportunities for drug repurposing: Primary screen for MG 63 (6-TG R) cells (AID 1347105); note: nearly all actives have a fitted effect of over 50% in size; note: potency is the fitted concentration of half-maximal effect; for activity change, negative = cytotoxic: % is set by controls: 0 for no effect and ±100 for the full control effect
Summary of the method: as §1

[10] = qHTS of pediatric cancer cell lines to identify multiple opportunities for drug repurposing: Primary screen for Rh41 cells (AID 1347108); note: nearly all actives have a fitted effect of over 70% in size; note: potency is the fitted concentration of half-maximal effect;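 for activity change, negative = cytotoxic: series mostly up to about 46 µM; luminescence drop marks cytotoxic hits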
Summary of the method: as §1

[11] = qHTS of pediatric cancer cell lines to identify multiple opportunities for drug repurposing: Confirmatory screen for SK-N-MC cells (AID 1347111);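 note: potency is the fitted concentration of half-maximal effect; cells exposed to compound for 48 h before the readout; nearly all actives have a fitted effect of over 70% in size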
Summary of the method: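 Seed 500-1,000 cells/well; rest 5 h at 37 degrees C. Pin-transfer compounds, 11-point titration. Incubate 48 h. Add CellTiter-Glo, 15 min RT, read luminescence.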

[12] = qHTS of pediatric cancer cell lines to identify multiple opportunities for drug repurposing: Confirmatory screen for DAOY cells (AID 1347114); note: potency is the fitted concentration of half-maximal effect; nearly all actives have a fitted effect of over 65% in size
Summary of the method: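 Viability measured as metabolically active cells via CellTiter-Glo luminescence following 48 hours of compound exposure, 11-point dilutions in confirmatory testing. 500-1,000 cells/well plated 5 hours before dosing; controls were DMSO and 2.3 µM bortezomib.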

[13] = qHTS of pediatric cancer cell lines to identify multiple opportunities for drug repurposing: Confirmatory screen for NB-EBc1 cells (AID 1347115);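 note: cells exposed to compound for 48 h before the viability read; nearly all actives have a fitted effect of over 45% in size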; note: potency is the fitted concentration of half-maximal effect; for activity change, negative = cytotoxic: % is set by controls: 0 for no effect and ±100 for the full control effect
Summary of the method: as §2

[14] = qHTS of pediatric cancer cell lines to identify multiple opportunities for drug repurposing: Confirmatory screen for A673 cells (AID 1347110);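 note: potency is the fitted concentration of half-maximal effect; cells exposed to compound for 48 h before the viability read; nearly all actives have a fitted effect of over 65% in size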
Summary of the method: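 Cells plated at 500-1,000/well were treated five hours later with multi-point dilutions up to 46 µM final. After two days, CellTiter-Glo was added and luminescence read.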

[15] = qHTS of pediatric cancer cell lines to identify multiple opportunities for drug repurposing: Confirmatory screen for BT-12 cells (AID 1347112); note: potency is the fitted concentration of half-maximal effect; nearly all actives have a fitted effect of over 55% in size
Summary of the method: as §2

[16] = qHTS of pediatric cancer cell lines to identify multiple opportunities for drug repurposing: Confirmatory screen for LAN-5 cells (AID 1347113); note: potency is the fitted concentration of half-maximal effect; nearly all actives have a fitted effect of over 65% in size
Summary of the method: as §2

[17] = qHTS of pediatric cancer cell lines to identify multiple opportunities for drug repurposing: Confirmatory screen for BT-37 cells (AID 1347117); note: potency is the fitted concentration of half-maximal effect; nearly all actives have a fitted effect of over 55% in size
Summary of the method: as §2

[18] = qHTS of pediatric cancer cell lines to identify multiple opportunities for drug repurposing: Confirmatory screen for TC32 cells (AID 1347118)
Summary of the method: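 Measured quantity: luminescence from CellTiter-Glo, reflecting metabolically active TC32 cells following 48 h of compound. Curves came straight from multi-point titrations, with 8 or 11 points in primary and 11 in confirmatory screening.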

Cc1[nH]c(C=C2C(=O)Nc3ccc(S(=O)(=O)N(C)c4cccc(Cl)c4)cc32)c(C)c1C(=O)N1CCN(C)CC1
active: Potency [1] 18.7 µM | Potency [2] 9.35 µM | Potency [3] 17.2 µM | Potency [4] 23.5 µM | Potency [5] 19.3 µM | Potency [6] 29.6 µM | Potency [8] 18.7 µM
inactive: Potency [7]

CC(C)(OCc1nn(Cc2ccccc2)c2ccccc12)C(=O)O
inactive: Potency [1] | Potency [2] | Potency [3] | Potency [4] | Potency [5] | Potency [6] | Potency [9] | Potency [7] | Potency [8] | Potency [10]

CC=C1C2C=C(C)CC1(N)c1ccc(=O)[nH]c1C2 (stereo not given)
inactive: Potency [1] | Potency [2] | Potency [3] | Potency [4] | Potency [5] | Potency [6] | Potency [9] | Potency [7] | Potency [8] | Potency [10]

O=c1[nH]nc(OCCCc2ccc(Cl)cc2)c(NCc2cccnc2)c1Br
active: Potency [1] 23.5 µM | Potency [2] 18.7 µM | Potency [3] 27.3 µM | Potency [4] 23.5 µM | Potency [5] 19.3 µM | Potency [6] 14.8 µM | Potency [9] 18.7 µM | Potency [8] 23.5 µM | Potency [10] 18.7 µM | Potency [11] 16.5 µM | Potency [12] 5.22 µM | Potency [13] 13.1 µM

OC[C@H]1O[C@@H](O[C@H]2[C@@H](O)[C@@](O)(CO)O[C@@H]2CO)[C@H](O)[C@@H](O)[C@@H]1O
inactive: Potency [1] | Potency [2] | Potency [3] | Potency [4] | Potency [5] | Potency [6] | Potency [9] | Potency [7] | Potency [8] | Potency [10]

CS(=O)(=O)c1ccc(C2=C(c3ccccc3)C(=O)OC2)cc1
inactive: Potency [1] | Potency [2] | Potency [3] | Potency [4] | Potency [5] | Potency [6] | Potency [9] | Potency [7] | Potency [8] | Potency [10]

CN[C@H]1[C@@H](O[C@@H]2[C@H](O[C@@H]3[C@@H](O)[C@@H](O)[C@@H](N=C(N)N)[C@@H](O)[C@@H]3N=C(N)N)O[C@H](C)[C@@]2(O)C=O)O[C@@H](CO)[C@@H](O)[C@H]1O
inactive: activity change, negative = cytotoxic [1] 3.56% [at 9.22 µM] | activity change, negative = cytotoxic [2] -3.6% [at 9.22 µM] | activity change, negative = cytotoxic [3] -1.02% [at 11.5 µM] | activity change, negative = cytotoxic [4] 1.83% [at 9.22 µM] | activity change, negative = cytotoxic [5] 7.71% [at 11.5 µM] | activity change, negative = cytotoxic [6] 1.46% [at 9.22 µM] | activity change, negative = cytotoxic [9] -18.1% [at 9.22 µM] | activity change, negative = cytotoxic [7] 10.5% [at 9.22 µM] | activity change, negative = cytotoxic [8] 15.1% [at 9.22 µM] | activity change, negative = cytotoxic [10] 17.1% [at 9.22 µM]

O=C(NCCCCN1CCOCC1)c1cc2ccccc2o1
inactive: Potency [1] | Potency [2] | Potency [3] | Potency [4] | Potency [5] | Potency [6] | Potency [9] | Potency [7] | Potency [10]

CN[C@@H]1[C@@H](O)[C@@H](O[C@@H]2[C@@H](O)[C@H](O[C@H]3O[C@H](CN)[C@@H](O)[C@H](O)[C@@H]3O)[C@@H](N)C[C@@H]2NC(=O)[C@@H](O)CN)OC[C@]1(C)O
inactive: Potency [1] | Potency [2] | Potency [3] | Potency [4] | Potency [5] | Potency [6] | Potency [9] | Potency [8] | Potency [10]

CCN1C[C@H](C)n2c(c(O)c3c(=O)n(Cc4ccc(F)c(Cl)c4)nc(C(=O)NC)c32)C1=O
inactive: Potency [1] | Potency [2] | Potency [3] | Potency [4] | Potency [5] | Potency [6] | Potency [9] | Potency [7] | Potency [8] | Potency [10]

CN(C)CCN(C)C(=O)c1ccc(NC(=O)Nc2ccc(-c3nc(N4CCOCC4)c4ccn(CC(F)(F)F)c4n3)cc2)cc1
inactive: Potency [13]
active: Potency [1] 0.418 µM | Potency [2] 2.64 µM | Potency [3] 3.06 µM | Potency [4] 0.187 µM | Potency [5] 0.0432 µM | Potency [6] 0.372 µM | Potency [9] 0.187 µM | Potency [10] 0.166 µM | Potency [14] 0.293 µM | Potency [15] 18.5 µM | Potency [16] 0.414 µM | Potency [12] 20.8 µM

C[C@]12CCC3=C4CCC(=O)C=C4CC[C@@H]3[C@H]1CC[C@@]2(O)CC#N
inactive: Potency [1] | Potency [2] | Potency [3] | Potency [4] | Potency [5] | Potency [6] | Potency [9] | Potency [7] | Potency [8] | Potency [10]

Cc1cccc(-c2[nH]c(C(C)(C)C)nc2-c2ccc3c(c2)OCO3)n1
active: Potency [1] 11.8 µM | Potency [2] 4.18 µM | Potency [3] 7.69 µM | Potency [5] 2.73 µM | Potency [6] 9.35 µM | Potency [10] 1.18 µM | Potency [14] 13.1 µM | Potency [11] 7.37 µM | Potency [15] 11.7 µM | Potency [16] 2.61 µM | Potency [17] 8.27 µM | Potency [18] 7.37 µM
inactive: Potency [4] | Potency [9] | Potency [8]

CCCCC(F)(F)[C@@]1(O)CC[C@H]2[C@H](CC(=O)[C@@H]2CCCCCCC(=O)O)O1
inactive: Potency [1] | Potency [2] | Potency [3] | Potency [4] | Potency [5] | Potency [6] | Potency [9] | Potency [7] | Potency [8]

CC(NCCc1ccc(O)cc1)C(O)c1ccc(O)cc1 (stereo not given)
inactive: Potency [1] | Potency [2] | Potency [3] | Potency [4] | Potency [5] | Potency [6] | Potency [9] | Potency [7] | Potency [8] | Potency [10]
